PMC7826789 (International Journal of Molecular Sciences, 2021)

These compounds were tested on IRAK1.
In the case of `Cc1cc(NC(=O)c2cccc(NC(=O)/C=C/CN(C)C)c2)ccc1Nc1nccc(-c2cccnc2)n1` [JNK-IN-7], the Kinases covered was “IRAK1”. In the case of `COC[C@@H](C)N[C@H]1CC[C@H](Nc2cc(-c3cccc(NCC4(C#N)CCOCC4)n3)c(Cl)cn2)CC1` [NVP-2], the Kinases covered was “IRAK1”. `COc1cc2ncnc(Nc3ccc(F)c(Cl)c3)c2cc1O[C@H]1CC[C@H](N)CC1` [BIBW3133BS] was tested, and the Kinases covered was “IRAK1”.

The compounds below were run on JAK2.
`COc1cc(Nc2nccc(N3CCC(NC(=O)C4COc5ccccc5O4)C3)n2)cc(OC)c1OC` (stereo not drawn) [GSK1379761] was tested, and the Kinases covered was “JAK2”. For `NC(=O)c1cccnc1COc1cc(-c2ccc(N3CCOCC3)nc2)cc2ncccc12` [BI01125081], the Kinases covered was “JAK2”. With `C[C@@H]1CCN(C(=O)CO)C[C@@H]1N(C)c1ncnc2[nH]ccc12` [PFE-PKIS 34] the Kinases covered was “JAK2”.
